PubChem BioAssay (NCI)
About 83,000 compounds went through this panel and 20% of them were active in at least one assay; those are over-represented in the sample as a whole.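 Testing used 96-well plates and a 48-hour single-concentration exposure. Example: -40 means 40% of the starting cells died.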 A number with no mark means an inactive call. Calls of active or inactive are those of the source. Rule for the calls: active = growth percent below 10; inactive = the rest.

Experiments:
Test in all cases: NCI-60 one-dose screen, 48 h (100 = growth as untreated, 0 = no growth, -100 = all killed)
Settings in all cases: 10 µM unless noted
[1] = test system: DU-145 prostate
[2] = test system: K-562 leukemia
[3] = test system: MALME-3M melanoma
[4] = test system: MDA-MB-231 breast
[5] = test system: RXF 393 renal
[6] = test system: SF-268 CNS
[7] = test system: SF-295 CNS
[8] = test system: SF-539 CNS
[9] = test system: UACC-257 melanoma
[10] = test system: M14 melanoma

COc1ccc2sc3c(NCCCN(C)C)nc4ccccc4c3c(=O)c2c1
growth [1]: 41.3% | growth [2]: -21.9% (active) | growth [3]: 58% | growth [4]: -6.11% (active) | growth [5]: 44.1% | growth [6]: 66.4% | growth [7]: 83.7% | growth [8]: 1.35% (active) | growth [9]: 76.7% | growth [10]: -57.8% (active)

CCc1ccc(Oc2c(-c3ccc(OCc4ccc(Cl)cc4)cc3O)n[nH]c2C(F)(F)F)cc1
growth [1]: 15% | growth [2]: 3.36% (active) | growth [3]: -28.3% (active) | growth [4]: 27.6% | growth [5]: 65% | growth [6]: 30% | growth [7]: 88.1% | growth [8]: 56.6% | growth [9]: 6.85% (active) | growth [10]: 30.5%

COc1cc(CCC[P+](c2ccccc2)(c2ccccc2)c2ccccc2)c(OC)c(OC)c1OC
growth [1]: 79.6% | growth [2]: 39.8% | growth [3]: 53.7% | growth [4]: 61.5% | growth [5]: 54.2% | growth [6]: 64.7% | growth [7]: 82.5% | growth [8]: 57.7% | growth [9]: 60.7% | growth [10]: 62%

COc1ccc(/C=C(/C#N)n2nnc3cccc(F)c32)cc1
growth [1]: -10.7% (active) | growth [2]: 12.8% | growth [3]: 32.5% | growth [4]: 0.925% (active) | growth [5]: -37.9% (active) | growth [6]: 28.2% | growth [7]: 16% | growth [8]: -39.3% (active) | growth [9]: 41.1% | growth [10]: -27% (active)

COc1ccc(C(=O)/C=C/c2sc(Cl)nc2Cl)cc1
growth [1]: 61.9% | growth [2]: 9.56% (active) | growth [3]: 32.1% | growth [4]: 38.7% | growth [5]: 24.6% | growth [6]: 31.9% | growth [7]: 52.3% | growth [8]: -20.5% (active) | growth [9]: 72.8% | growth [10]: 6.12% (active)

CCc1cccc2c1S/C(=C/c1ccc(OC)cc1)C2=O
growth [1]: 49.5% | growth [2]: 11.2% | growth [3]: 51.7% | growth [4]: 46.5% | growth [5]: 40.1% | growth [6]: 64.5% | growth [7]: 62.9% | growth [8]: 8.87% (active) | growth [9]: 72.6% | growth [10]: 28.3%

O=C1CSC(c2c(Cl)cccc2Cl)N1c1nc(Cl)cc(=O)[nH]1 (stereo not given)
growth [1]: 123% | growth [2]: 93.2% | growth [3]: 216% | growth [4]: 108% | growth [5]: 113% | growth [6]: 106% | growth [7]: 91.3% | growth [8]: 102% | growth [9]: 99.6% | growth [10]: 106%

O=C(/C=C/c1sc(Cl)nc1Cl)c1ccccc1
growth [1]: 99.1% | growth [2]: 10.8% | growth [3]: 95.7% | growth [4]: 98.7% | growth [5]: 99.7% | growth [6]: 104% | growth [7]: 102% | growth [8]: 72.3% | growth [9]: 94.9% | growth [10]: 79.8%

COc1ccc(-n2c(N)c(-c3nc4ccccc4[nH]3)cc(C#N)c2=O)cc1
growth [1]: 87.9% | growth [2]: 93.5% | growth [3]: 92.1% | growth [4]: 90.8% | growth [5]: 67.2% | growth [6]: 95.8% | growth [7]: 94.1% | growth [8]: 77.2% | growth [9]: 96.4% | growth [10]: 109%

CNC(=O)c1[nH]cc(-c2ccccc2)c1-c1cc(OC)c2c(c1OC)OCO2
growth [1]: 106% | growth [2]: 98.7% | growth [3]: 105% | growth [4]: 96.2% | growth [5]: 94.1% | growth [6]: 93.6% | growth [7]: 106% | growth [8]: 102% | growth [9]: 101% | growth [10]: 98.3%

CCCCOc1nc2c(C)cccc2cc1-c1cc(-c2ccc(Cl)cc2)nc(-c2ccc(Cl)cc2)c1
growth [1]: 109% | growth [2]: 91.2% | growth [3]: 95.5% | growth [4]: 89.5% | growth [5]: 106% | growth [6]: 92.7% | growth [7]: 101% | growth [8]: 96.8% | growth [9]: 98.9% | growth [10]: 101%

CN(C)CC#Cc1ccc2ncc(C#N)c(Nc3ccc(F)c(Cl)c3)c2c1
growth [1]: 22.4% | growth [2]: 51.4% | growth [3]: 45.1% | growth [4]: 56.1% | growth [5]: 32.4% | growth [6]: 59.2% | growth [7]: 65.4% | growth [8]: 62.4% | growth [9]: 76% | growth [10]: 40.5%

Cc1nn(-c2ccccc2)c2c1N=c1s/c(=C\c3ccc(C(F)(F)F)cc3)c(=O)n1CN2
growth [1]: 117% | growth [2]: 93.1% | growth [3]: 83.1% | growth [4]: 56.2% | growth [5]: 49.7% | growth [6]: 101% | growth [7]: 84% | growth [8]: 67.8% | growth [9]: -1.84% (active) | growth [10]: 69.4%

CCCCCCCCCCCCCCCCCCOc1ccc(CC(=O)OCC[N+]2(C)CCCCC2)cc1
growth [1]: 107% | growth [2]: 83.9% | growth [3]: 98.8% | growth [4]: 100% | growth [5]: 102% | growth [6]: 100% | growth [7]: 110% | growth [8]: 99.4% | growth [9]: 96% | growth [10]: 99.8%

COc1ccc(-c2conc2-c2ccccc2)cc1
growth [1]: 11.5% | growth [2]: 13.3% | growth [3]: 56.2% | growth [4]: 11.6% | growth [5]: -21.8% (active) | growth [6]: 44.6% | growth [7]: 16.3% | growth [8]: -23.4% (active) | growth [9]: 71.5% | growth [10]: 6.54% (active)

COc1ccc(OC)c(/C=C/c2nnc(Nc3ccccc3)o2)c1
growth [1]: 93.3% | growth [2]: 83.2% | growth [3]: 116% | growth [4]: 95% | growth [5]: 93.6% | growth [6]: 98.5% | growth [7]: 91.1% | growth [8]: 103% | growth [9]: 117% | growth [10]: 110%

COc1cccc(-c2nc(-c3ccc(NC(=O)OC(C)C)cc3)[nH]c2-c2ccnc(Br)c2)c1
growth [1]: 36% | growth [2]: 6.01% (active) | growth [3]: 21.8% | growth [4]: 37.3% | growth [5]: -33.9% (active) | growth [6]: 40.5% | growth [7]: -35.6% (active) | growth [8]: 10.5% | growth [9]: 45.3% | growth [10]: 29.9%

Cc1ccc(C(=O)N/N=C/c2cccc([N+](=O)[O-])c2)cn1
growth [1]: 100% | growth [2]: 101% | growth [3]: 114% | growth [4]: 95.6% | growth [5]: 110% | growth [6]: 110% | growth [7]: 107% | growth [8]: 98.6% | growth [9]: 95.6% | growth [10]: 112%

O=C1COCCN1c1ccc(NCc2cn(C(=O)c3ccc(Cl)cc3)c3ccccc23)cc1
growth [1]: 84.2% | growth [2]: 28.3% | growth [3]: 78.1% | growth [4]: 118% | growth [5]: 8.91% (active) | growth [6]: 98% | growth [7]: 47.2% | growth [8]: 93.4% | growth [9]: 33.6% | growth [10]: 74.1%

O=C1c2cccc3cccc(c23)C(=O)N1Nc1nc(NC2CCCCC2)nc(N2CCOCC2)n1
growth [1]: 108% | growth [2]: 88.9% | growth [3]: 90.1% | growth [4]: 82.9% | growth [5]: 109% | growth [6]: 99.7% | growth [7]: 105% | growth [8]: 98.4% | growth [9]: 100% | growth [10]: 95.4%

CCOC(=O)CC1C(COC(=O)NC)OC(n2cnc3c(NC(=O)Nc4ccccc4)ncnc32)C1O[Si](C)(C)C(C)(C)C (stereo not given)
growth [1]: 58.7% | growth [2]: 28.7% | growth [3]: 53.5% | growth [4]: 71.7% | growth [5]: 35% | growth [6]: 59.9% | growth [7]: 66.1% | growth [8]: 33.4% | growth [9]: 59.2% | growth [10]: 57.1%

Fc1cc(-c2nnc3n2NC(=Nc2ccc(Cl)cc2)CS3)c(Cl)cc1Cl
growth [1]: 97.8% | growth [2]: 51.5% | growth [3]: 105% | growth [4]: 104% | growth [5]: 89.8% | growth [6]: 91.7% | growth [7]: 81.5% | growth [8]: 98.6% | growth [9]: 92.5% | growth [10]: 92.4%

COc1ccc(CN2c3ccccc3CCc3ccccc32)cc1F
growth [1]: 8.55% (active) | growth [2]: 6.04% (active) | growth [3]: 84.3% | growth [4]: 17.5% | growth [5]: 17.8% | growth [6]: 38.9% | growth [7]: 11.7% | growth [8]: -16.2% (active) | growth [9]: 62% | growth [10]: -8.51% (active)

COc1ccc2cc(C(C)C(=O)Nc3ccc(-c4n[nH]c(=S)n4C4CCCCC4)cc3)ccc2c1 (stereo not given)
growth [1]: 89.1% | growth [2]: 63.9% | growth [3]: 124% | growth [4]: 75.9% | growth [5]: 91.1% | growth [6]: 65.5% | growth [7]: 60.7% | growth [8]: 83.8% | growth [9]: 76.7% | growth [10]: 63.2%

CN(C)c1ccc2nc3ccc(=[N+](C)C)c([N+](=O)[O-])c-3sc2c1
growth [1]: 54% | growth [2]: 23.8% | growth [3]: 9.75% (active) | growth [4]: 2.84% (active) | growth [5]: 79.7% | growth [6]: 33.4% | growth [7]: -1.42% (active) | growth [8]: 36.6% | growth [9]: 12.8% | growth [10]: 9.93% (active)

Cc1ccc(C(=O)NN2C(=O)CSC2c2ccc(Cl)cc2)cn1 (stereo not given)
growth [1]: 125% | growth [2]: 89.8% | growth [3]: 140% | growth [4]: 88.8% | growth [5]: 95.2% | growth [6]: 101% | growth [7]: 66.9% | growth [8]: 101% | growth [9]: 110% | growth [10]: 97.8%

COc1cccc2c(=O)c3c(sc12)c(N1CCNCC1)nc1ccccc13
growth [1]: 35.8% | growth [2]: -25.9% (active) | growth [3]: 104% | growth [4]: 53.1% | growth [5]: 79.7% | growth [6]: 87.9% | growth [7]: 102% | growth [8]: 69.6% | growth [9]: 101% | growth [10]: 81.3%
